# Test results reported in PubChem BioAssay AID435026 (Broad Institute, 2010).
# Screen size: about 1,000 compounds; about 410 (41%) were called active.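 The calls were made as follows: active = fitted half-maximal inhibitory concentration no more than tenfold above the top dose tested; inconclusive = flat fit with 30 to 70% activity, or poor fit; inactive = half-maximal concentration beyond tenfold above the top dose.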 The set was probably picked from earlier hits. The list is a sample of the results.
# Test: compounds reducing YIC probe YFP/CFP ratio – biochemical, fluorescence FRET, counter-screen for RanGTP-importin-beta inhibitor project, dose response (AID 435026)
# Conditions: Purified YIC probe, intramolecular FRET ratio YFP/CFP
row,Compound,IC50
1,N#Cc1c(N)n(CCOC(=O)c2ccc(Cl)cc2)c2nc3ccccc3nc12,3.73 µM (active)
2,COc1ccc(CCn2c(=N)c(C(=O)NCc3ccco3)cc3c(=O)n4cccc(C)c4nc32)cc1,50.2 µM (active)
3,Cc1ccc(-n2c(=O)c(C#N)cc3c(=O)n4ccccc4nc32)cc1C,1.78 µM (active)
4,CC(OC(=O)CNC(=O)c1cccc(F)c1)C(=O)NC1CCCCC1C (configuration not stated),> 50 µM (inactive)
5,Cc1cc(O)ccc1NC1=CC(=O)CC(C)(C)C1,> 50 µM (inactive)
6,CN(C)CCCn1c(N)c(C#N)c2nc(C#N)c(C#N)nc21,25 µM (active)
7,COc1ccc(-n2cnc3cc(NCc4ccco4)ccc32)cc1,> 50 µM (inactive)
8,CCN1CCc2nc(NC(=O)c3cc(F)c(F)cc3Cl)sc2C1,> 50 µM (inactive)
9,CCOC(=O)c1oc2c(CN3CCN(CCO)CC3)c(O)c(CC)cc2c(=O)c1-c1nc2ccccc2s1,29.2 µM (active)
10,COC(=O)c1cc2c(ccn2C)n1C,> 50 µM (inactive)
11,CC(C)C1C2=C(CC(C)(C)CC2=O)ON1c1ccccc1 (configuration not stated),> 50 µM (inactive)
12,CCOC(=O)c1c(C)oc2cc(Br)c(OCC(N)=O)cc12,> 50 µM (inactive)
13,O=C(NNc1c2ccccc2nc2ccccc12)c1cc2ccccc2cc1O,> 50 µM (inactive)
14,CC(=O)c1ccc(-c2ccc(Cn3c(C)nc4cc(N)c(C)nc43)cc2)cc1,> 50 µM (inactive)
15,Cc1ccc(N2CCN(c3ccc(C)cc3)C2c2ccccn2)cc1,> 50 µM (inactive)
16,CC1(C)CC(=O)NC=C(c2ccccc2)C1,> 50 µM (inactive)
17,CC1CN(c2cc(=O)n(-c3cccc(Br)c3)c(=O)[nH]2)CC(C)O1 (configuration not stated),> 50 µM (inactive)
18,N#C/C(=C/c1ccc(N2CCCCC2)o1)C(=O)NCCc1c[nH]c2ccccc12,0.753 µM (active)
19,N#C/C(=C/c1ccc(N2CCOCC2)o1)C(=O)N1CCOCC1,5.08 µM (active)
20,CC(=O)c1cc(C#N)c(N2CC(C)OC(C)C2)nc1C (configuration not stated),> 50 µM (inactive)
21,O=c1cc(CN2CCN(S(=O)(=O)/C=C/c3ccccc3)CC2)c2ccc(O)cc2o1,44.1 µM (active)
22,CC(=O)N1CCc2c(sc(NC(=O)CCS(=O)(=O)c3ccc(C)cc3)c2C(N)=O)C1,38 µM (active)
23,COC(=O)c1ccc2c(C(C)(C)O)c(C(C)(C)O)[nH]c2c1,> 50 µM (inactive)
24,C/C(=N\N)c1c(-c2ccccc2)c2cc(Br)ccc2[nH]c1=O,> 50 µM (inactive)

row,Compound,IC50
1,CC1CC(=O)N(CC(=O)Nc2cccc(Cl)c2)c2ccccc2S1(=O)=O (configuration not stated),> 50 µM (inactive)
2,CCCC(C)c1nnc(NC(=O)C2CC(=O)N(c3ccc(OCC)cc3)C2)s1 (configuration not stated),> 50 µM (inactive)
3,CCCOc1ccc(Cn2ccnc2)cc1[N+](=O)[O-],> 50 µM (inactive)
4,Cc1ccc(NC(=S)NCCN2CCOCC2)cc1,> 50 µM (inactive)
5,CCn1c2ccccc2c2cc(NC(=O)CNC)ccc21,> 50 µM (inactive)
6,CCN(CC(=O)Nc1cccc(S(=O)(=O)N2CCCCC2)c1)Cc1ccccc1,> 50 µM (inactive)
7,CCN(CC)c1nc(-c2ccccc2)cc(C(F)(F)F)c1C#N,9.38 µM (active)
8,CCN1C(=O)/C(=C2/Sc3ccccc3N2CCCS(=O)(=O)O)SC1=S,15 µM (active)
9,COc1ccc(C(=O)Cc2cnn(-c3ccccc3)c2)c(O)c1,> 50 µM (inactive)
10,N#C/C(=C\c1ccc(N2CCOCC2)o1)C(=O)N1CCOCC1,5.73 µM (active)
11,O=C(Nc1ccccc1-c1ccccc1)c1cccs1,> 50 µM (inactive)
12,CNC(=O)c1cc2c(ccc3ccccc32)oc1=N,7.06 µM (active)
13,CN1CCN(c2cc(=O)n(-c3ccc(Cl)cc3)c(=O)[nH]2)CC1,> 50 µM (inactive)
14,CCC(=O)Nc1c(S(=O)(=O)c2ccccc2)c2nc3ccccc3nc2n1Cc1ccccc1,17.3 µM (active)
15,CCCNS(=O)(=O)c1ccc2c(c1)CCCN2C(C)=O,> 50 µM (inactive)
16,COc1cc(SC)ccc1C(=O)Nc1nc(C)cs1,> 50 µM (inactive)
17,Cc1nc2ccccc2c2oc(C(=O)NCCCN3CCC(C)CC3)cc12,> 50 µM (inactive)
18,CCOc1ccc(N=Cc2c(O)n(-c3cccc(C)n3)c(=O)c3ccccc23)cc1,34.7 µM (active)
19,CCN(CCO)C(=S)Nc1cc(C(=O)OC)ccc1C(=O)OC,> 50 µM (inactive)
20,Oc1c(CN2CCN(c3ccc(F)cc3)CC2)cc(Cl)c2cccnc12,> 50 µM (inactive)
21,COc1ccc(C(=O)C[n+]2ccc(N)c(C)c2C)cc1,> 50 µM (inactive)
22,OCCNCc1cccc(OCc2ccccc2Cl)c1,> 50 µM (inactive)
23,COc1cccc(C(=O)c2cc3ccc(O)cc3oc2=O)c1,28.1 µM (active)
